Measured values: PubChem BioAssay (NCATS)
“And” between values parts separate entries of the source, which are not always exact repeats. Identical values can stand only once. Records with an inconclusive call do not appear. The source made the active and inactive calls. Unless noted, calls come from the whole dose curve; as a rule, active = well fitted inhibition curve with a large enough effect; inconclusive = small, poorly fitted or top-dose-only effect; inactive = flat fitted curve, though single readings scatter.

What was measured:
[1] = Drug repurposing screens with cells derived from glioblastoma tumor samples (AID 1345199); details: GBM patient neurospheres viability, ATP luminescence, 48 h; note: nearly all actives have a fitted effect of over 40% in size; note: potency is the fitted concentration of half-maximal effect; for activity, negative = cell killing: % is set by controls: 0 for no effect and ±100 for the full control effect
Method in brief: (§1)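 Four patient lines of CD133+ GBM neurospheres were screened at several concentrations; hits were retested in those lines plus three slower-growing GBM lines, using 48-hour treatment and ATP-based viability.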

[2] = system: astro; test: as above; details: viability, ATP luminescence, 48 h; series mostly up to 45.9 µM
Method in brief: as §1

[3] = target: Nuclear receptor subfamily 1 group I member 2 (Rattus norvegicus) (UniProt Q9R1A7); test: qHTS assay for small molecule activators of the rat pregnane X receptor (rPXR) signaling pathway (AID 651751; call rule not given here; note: 0% is about no effect); details: rPXR reporter cells, luciferase (One-Glo), 24 h
Nuclear receptor subfamily 1 group I member 2 (Rattus norvegicus), sequence (Q9R1A7 whole entry, looked up): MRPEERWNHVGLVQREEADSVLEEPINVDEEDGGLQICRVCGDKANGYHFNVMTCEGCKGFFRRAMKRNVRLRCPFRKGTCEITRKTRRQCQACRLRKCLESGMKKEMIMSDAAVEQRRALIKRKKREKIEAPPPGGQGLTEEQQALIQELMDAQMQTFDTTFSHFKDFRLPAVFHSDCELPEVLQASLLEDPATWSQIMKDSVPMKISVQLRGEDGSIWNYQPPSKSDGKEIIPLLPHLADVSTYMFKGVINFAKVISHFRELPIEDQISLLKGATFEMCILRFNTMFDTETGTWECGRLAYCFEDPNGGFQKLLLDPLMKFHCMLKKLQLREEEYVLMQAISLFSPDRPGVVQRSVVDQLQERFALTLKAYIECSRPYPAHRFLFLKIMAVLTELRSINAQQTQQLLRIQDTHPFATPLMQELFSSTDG

[4] = at 45.9 µM (top of the series), tumour line B
[5] = at 45.9 µM (top of the series), tumour line D
[6] = at 46 µM (top of the series), tumour line A
[7] = at 46.1 µM (top of the series), tumour line C
[8] = at 20 µM (top of the series), tumour line C
[9] = at 21.2 µM (top of the series), tumour line B
[10] = at 21.2 µM (top of the series), tumour line D
[11] = at 21.3 µM (top of the series), tumour line A

CC(=O)Nc1ccc(OC(C)=O)cc1
inactive: activity, negative = cell killing [1, 4] -2.78% | activity, negative = cell killing [1, 5] 2.27% | activity, negative = cell killing [1, 6] -21% | activity, negative = cell killing [1, 7] -27.8% | Potency [2]

OCC1(CO)COC(C(Cl)(Cl)Cl)OC1
inactive: activity, negative = cell killing [1, 4] -8.7% | activity, negative = cell killing [1, 5] -7.18% | activity, negative = cell killing [1, 6] -26.1% | activity, negative = cell killing [1, 7] -4.39% | Potency [2]

CC(O)[C@@H]1NC(=O)[C@H](Cc2ccccc2)NC(=O)[C@H](C(C)O)NC(=O)[C@H](CCCCN)NC(=O)[C@H](Cc2c[nH]c3ccccc23)NC(=O)[C@H](Cc2ccccc2)NC(=O)[C@H](Cc2ccccc2)NC(=O)[C@H](CC(N)=O)NC(=O)[C@H](CCCCN)NC(=O)[C@@H](NC(=O)CNC(=O)[C@H](C)N)CSSC[C@@H](C(=O)O)NC(=O)[C@H](CO)NC1=O (some centres not stated)
inactive: activity, negative = cell killing [1, 4] -13.9% | activity, negative = cell killing [1, 5] -20.3% | activity, negative = cell killing [1, 6] -21.3% | activity, negative = cell killing [1, 7] -3.11% | Potency [2]

NC(=S)NS(=O)(=O)c1ccc(N)cc1
inactive: activity, negative = cell killing [1, 4] -6.04% | activity, negative = cell killing [1, 5] 0.448% | activity, negative = cell killing [1, 6] -23.8% | activity, negative = cell killing [1, 7] -8.76% | Potency [2]

COc1ccc([C@@H]2CC(=O)c3c(O)cc(O[C@@H]4O[C@H](CO[C@@H]5O[C@@H](C)[C@H](O)[C@@H](O)[C@H]5O)[C@@H](O)[C@H](O)[C@H]4O)cc3O2)cc1O
inactive: activity, negative = cell killing [1, 8] -7.12% | activity, negative = cell killing [1, 9] -4.88% | activity, negative = cell killing [1, 10] -12.7% | activity, negative = cell killing [1, 11] -11.4% | Potency [2]

COC(=O)CCC[N+](C)(C)C
inactive: activity, negative = cell killing [1, 4] 2.12% | activity, negative = cell killing [1, 5] -8.53% | activity, negative = cell killing [1, 6] -30.6% | activity, negative = cell killing [1, 7] -18.9% | Potency [2]

O=C(O)c1ccc(NC(=O)[C@H](Cc2ccc(O)cc2)NC(=O)c2ccccc2)cc1
inactive: activity, negative = cell killing [1, 4] -3.63% | activity, negative = cell killing [1, 5] -4.5% | activity, negative = cell killing [1, 6] -23.1% | activity, negative = cell killing [1, 7] -6.93% | Potency [2]

C[N+]1(C)[C@@H]2CC(OC(=O)C(O)(c3cccs3)c3cccs3)C[C@H]1[C@@H]1O[C@@H]12 (some centres not stated)
inactive: activity, negative = cell killing [1, 4] -12.3% | activity, negative = cell killing [1, 5] 0.442% | activity, negative = cell killing [1, 6] -24.6% | activity, negative = cell killing [1, 7] -20.7% | Potency [2]

C=O
inactive: activity, negative = cell killing [1, 4] -5.16% | activity, negative = cell killing [1, 5] -12.4% | activity, negative = cell killing [1, 6] -10.6% | activity, negative = cell killing [1, 7] 0.841% | Potency [2]

CCCCCCCCCCCC(=O)OCC(O)CO (configuration not stated)
inactive: activity, negative = cell killing [1, 4] -6.19% | activity, negative = cell killing [1, 5] -1.8% | activity, negative = cell killing [1, 6] -27.7% | activity, negative = cell killing [1, 7] -2.49% | Potency [2]

H-RKDVY-OH
inactive: activity, negative = cell killing [1, 4] -2.29% | activity, negative = cell killing [1, 5] 4.86% | activity, negative = cell killing [1, 6] -6.05% | activity, negative = cell killing [1, 7] -18.9% | Potency [2]

CN1CCc2c(c3ccccc3n2Cc2ccccc2)C1
inactive: activity, negative = cell killing [1, 8] -5.19% | activity, negative = cell killing [1, 9] -12.3% | activity, negative = cell killing [1, 10] -14.4% | Potency [2]
active: Potency ([1]; tumour line A) 5.62 µM

O=P(O)(O)CP(=O)(O)O
inactive: activity, negative = cell killing [1, 4] -7.32% | activity, negative = cell killing [1, 5] -1.92% | activity, negative = cell killing [1, 6] -22% | activity, negative = cell killing [1, 7] -17.6% | Potency [2]

O.O.O.O.O.O.O.O=S(=O)([O-])[O-].[Co+2]
inactive: activity, negative = cell killing [1, 4] -22.6% | activity, negative = cell killing [1, 5] 15.1% | activity, negative = cell killing [1, 6] -23.8% | activity, negative = cell killing [1, 7] 10.4% | Potency [2]

CN1CCC(OC(=O)C(Oc2ccc(Cl)cc2)Oc2ccc(Cl)cc2)CC1
inactive: activity, negative = cell killing [1, 4] -23.9% | activity, negative = cell killing [1, 5] -4.4% | activity, negative = cell killing [1, 6] -21% | activity, negative = cell killing [1, 7] -21% | Potency [2]

CCCC1C(=O)N2C(N(C)C)=Nc3ccc(C)cc3N2C1=O (configuration not stated)
inactive: activity, negative = cell killing [1, 8] -0.417% | activity, negative = cell killing [1, 9] -20.8% | activity, negative = cell killing [1, 10] -11.9% | activity, negative = cell killing [1, 11] -28.1% | Potency [2]

[O]=[Bi][O][Bi]=[O]
inactive: activity, negative = cell killing [1, 4] -6.82% | activity, negative = cell killing [1, 5] -2.13% | activity, negative = cell killing [1, 6] 1.51% | activity, negative = cell killing [1, 7] 0.751% | Potency [2]

CC(C)[C@@H]1CC[C@@H](C)C[C@H]1O
inactive: activity, negative = cell killing [1, 4] -7.27% | activity, negative = cell killing [1, 5] 3.66% | activity, negative = cell killing [1, 6] -18.1% | activity, negative = cell killing [1, 7] -14.4% | Potency [2] | max response [3] -1.32%

C[C@@](Cc1ccc(O)c(O)c1)(NN)C(=O)O
inactive: activity, negative = cell killing [1, 4] -16.8% | activity, negative = cell killing [1, 5] -8.91% | activity, negative = cell killing [1, 6] -39.3% | activity, negative = cell killing [1, 7] -14.3% | Potency [2]

CC(C)CCC[C@@H](C)[C@H]1CC[C@H]2[C@@H]3CC=C4C[C@@H](O)CC[C@]4(C)[C@H]3CC[C@]12C
inactive: activity, negative = cell killing [1, 4] -9.94% | activity, negative = cell killing [1, 5] -4.88% | activity, negative = cell killing [1, 6] -8.25% | activity, negative = cell killing [1, 7] 1.16% | Potency [2] | max response [3] -2.23%

C=CCN1CCCC1CNC(=O)c1cc(S(N)(=O)=O)cc(OC)c1OC (configuration not stated)
active: Potency ([1]; tumour line A) 35.5 µM
inactive: activity, negative = cell killing [1, 4] -7.52% | activity, negative = cell killing [1, 5] -19.4% | Potency [2]

OCC(O)CO
inactive: activity, negative = cell killing [1, 4] -10.1% | activity, negative = cell killing [1, 5] -10.7% | activity, negative = cell killing [1, 6] -18.9% | activity, negative = cell killing [1, 7] 6.43% | Potency [2] | max response [3] -2.39% and -3.75%
